Test results published in the supplement of paper PMC8975748.
Where a name gives a salt, the structure may show the parent alone.

These compounds were tested on Saccharomyces cerevisiae BY4741 SeMeCo community (assay: z-score of subpopulation abundance vs DMSO median, subpopulation auxotrophic for HU; higher = larger share of this subpopulation than in DMSO controls). Conditions: 10 µM; 24 h; SM minimal medium; subpopulation (auxotrophy): HU.
Description: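 Fluorescent four-plasmid SeMeCo (self-establishing metabolically cooperating S. cerevisiae BY4741 community; plasmids pH-mRuby2, pL-mWasabi, pU-eCFP, pM-TagRFP657) was grown 24 h in minimal SM medium with each Selleck FDA-approved drug at 10 µM in 384-well plates. Cells were fixed and imaged by high-content confocal microscopy. For each auxotrophic subpopulation (and the prototroph), a z-score gives the deviation from the DMSO vehicle-control population median.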

| Structure (SMILES) | z-score of subpopulation abundance |
| --- | --- |
| O=[N+]([O-])C(Br)(CO)CO [Bronopol] | 0.4 |
| CCC1=C[C@H]2CN3CCc4c([nH]c5ccccc45)[C@](C(=O)OC)(C2)[C@H]13 [Catharanthine] | -0.39 |
| CN[C@@H]1[C@@H](O)[C@@H](O[C@@H]2[C@@H](O)[C@H](O[C@H]3O[C@H]([C@@H](C)O)[C@@H](O)[C@H](O)[C@H]3N)[C@@H](N)C[C@H]2N)OC[C@]1(C)O [Geneticin (G418 Sulfate)] | -0.46 |
| C[N+](C)(C)CCCCCCCCCC[N+](C)(C)C [Decamethonium Bromide] | -0.06 |
| CCN(C)C(=O)Oc1cccc([C@H](C)N(C)C)c1 [Rivastigmine] | 0.2 |
| C[C@@H]1O[C@@H](O[C@H]2C[C@@H](O)[C@]3(CO)[C@H]4[C@H](O)C[C@]5(C)[C@@H](C6=CC(=O)OC6)CC[C@]5(O)[C@@H]4CC[C@]3(O)C2)[C@H](O)[C@H](O)[C@H]1O [Ouabain] | -0.71 |
| CN1[C@@H]2C[C@@H](OC(=O)[C@H](CO)c3ccccc3)C[C@H]1[C@@H]1O[C@@H]12 [Scopolamine HBr trihydrate] | -0.46 |
| C=CCN1C[C@H](C(=O)N(CCCN(C)C)C(=O)NCC)C[C@@H]2c3cccc4[nH]cc(c34)C[C@H]21 [Cabergoline] | 0.39 |
| CC(=O)OCC1=C(C(=O)O)N2C(=O)C(N)C2SC1 (stereo not given) [7-Aminocephalosporanic acid] | 0.37 |
| C[N+]12CCC(CC1)C(OC(=O)C(O)(c1ccccc1)c1ccccc1)C2 (stereo not given) [Clidinium Bromide] | -0.29 |
| CN[C@@H]1[C@@H](O)[C@@H](O[C@@H]2[C@@H](O)[C@H](O[C@H]3O[C@H](CN)CC[C@H]3N)[C@@H](N)C[C@H]2N)OC[C@]1(C)O.CN[C@@H]1[C@@H](O)[C@@H](O[C@@H]2[C@@H](O)[C@H](O[C@H]3O[C@H]([C@@H](C)N)CC[C@H]3N)[C@@H](N)C[C@H]2N)OC[C@]1(C)O.CN[C@@H]1[C@@H](O)[C@@H](O[C@@H]2[C@@H](O)[C@H](O[C@H]3O[C@H]([C@@H](C)NC)CC[C@H]3N)[C@@H](N)C[C@H]2N)OC[C@]1(C)O [Gentamicin Sulfate] | -0.53 |
| CCN1CC2(OC(=O)c3ccccc3NC(C)=O)CCC(OC)C34C1C(CC23)C1(O)CC(OC)C2CC4C1(O)C2OC (stereo not given) [Lappaconitine] | 0.26 |
| NC(=O)CN1CCCC1=O [Piracetam] | 0.46 |
| COc1ccc(C=O)cc1 [p-Anisaldehyde] | -0.72 |
| CC[N+](C)(CC)CCOC(=O)C(O)(c1ccccc1)c1ccccc1 [Methylbenactyzine Bromide] | -0.63 |
| CCOC(=O)Nc1ccc(NCc2ccc(F)cc2)cc1N [Retigabine 2HCl] | -0.49 |
| CC1(C)SC2C(N)C(=O)N2C1C(=O)O (stereo not given) [6-Aminopenicillanic acid] | 0.4 |
| CN1[C@@H]2CC[C@H]1C[C@@H](OC(=O)C(CO)c1ccccc1)C2 (stereo not given in full) [Atropine sulfate monohydrate] | 0.23 |
| CCCN1C[C@H](CSC)C[C@@H]2c3cccc4[nH]cc(c34)C[C@H]21 [Pergolide Mesylate] | -0.93 |
| CN(C)[C@@H]1C(=O)C(C(N)=O)=C(O)[C@@]2(O)C(=O)C3=C(O)c4c(O)cccc4[C@@](C)(O)[C@H]3[C@H](O)[C@@H]12 [Oxytetracycline (Terramycin)] | 0.99 |

| Structure (SMILES) | z-score of subpopulation abundance |
| --- | --- |
| C#C[C@]1(O)C=C[C@H]2[C@@H]3CCC4=CC(=O)CC[C@@H]4[C@H]3CC[C@@]21CC [Gestodene] | -0.67 |
| Oc1cc(Cl)ccc1Oc1ccc(Cl)cc1Cl [Triclosan] | 0.43 |
| COc1ccc2[nH]cc(CCN)c2c1 [5-Methoxytryptamine] | 0.53 |
| CC(C)=CCOc1c2occc2cc2ccc(=O)oc12 [Imperatorin] | 0.85 |
| Nc1nc(N)nc(NC2CC2)n1 [Cyromazine] | 0.05 |
| CN(C)C(=O)Oc1ccc[n+](C)c1 [Pyridostigmine Bromide] | 0.63 |
| CC[C@@]1(O)C(=O)OCc2c1cc1n(c2=O)Cc2cc3ccccc3nc2-1 [Camptothecin] | -0.74 |
| NCC(O)c1ccc(O)cc1 (racemic) [(+,-)-Octopamine HCl] | 0.29 |
| C=CC[C@]1(O)CC[C@H]2[C@@H]3CCC4=CC(=O)CCC4=C3C=C[C@@]21C [Altrenogest] | -1.33 |
| CN(C)[C@@H]1C(=O)C(C(N)=O)=C(O)[C@@]2(O)C(=O)C3=C(O)c4c(O)cccc4[C@@](C)(O)[C@H]3[C@H](O)[C@@H]12 [Oxytetracycline Dihydrate] | -0.06 |
| Cn1cc(C2=C(c3cn(C4CCN(Cc5ccccn5)CC4)c4ccccc34)C(=O)NC2=O)c2ccccc21 | -0.2 |
| CC(C)N(CCC(C(N)=O)(c1ccccc1)c1ccccn1)C(C)C (stereo not given) [Disopyramide] | -0.45 |
| CNC1CC(N)C(O)C(OC2OC(CO)C(O)C3OC4(OC(C(N)CO)C(O)C(O)C4O)OC23)C1O (stereo not given) [Hygromycin B] | -0.07 |
| O=C(O[C@H]1C[N+]2(CCCOc3ccccc3)CCC1CC2)C(O)(c1cccs1)c1cccs1 [Aclidinium Bromide] | 0.63 |
| COc1ccc2c3c([nH]c2c1)C(C)=NCC3 [Harmaline] | -7.98 |
| CCN(CC)CCOC(=O)C(O)(c1ccccc1)c1ccccc1 [Benactyzine hydrochloride] | 1.62 |
| O=c1cccc2n1C[C@@H]1CNC[C@H]2C1 [Cytisine] | -0.56 |
| COC(=O)C1=CCCN(C)C1 [Arecoline HBr] | 0.06 |
| C=C[C@H]1CN2CC[C@H]1C[C@H]2[C@H](O)c1ccnc2ccccc12 [Cinchonidine] | -0.45 |
| CN1[C@@H]2CC[C@H]1C[C@@H](OC(=O)[C@H](CO)c1ccccc1)C2 [Hyoscyamine] | -0.35 |
